Source: PubChem BioAssay AID463218 (Sanford-Burnham Center for Chemical Genomics, 2010)
The whole screen tested about 4,400 compounds, of which about 3,700 (84%) were called active.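 The calls were made as follows: active = inhibition above about 39% in either of two replicate wells at 20 µM (limit read from the data); inactive = the rest.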 The set was probably picked from earlier hits. The list is a sample of the results.

Assay: tim23-1 mutant yeast growth inhibitors, confirmation, luminescence, single concentration (AID 463218);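 also: temperature-sensitive tim23-1 mutant grown at 25 °C; 0% = DMSO wells with yeast and 100% = medium wells without yeast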
Details: S. cerevisiae tim23-1 growth, BacTiter-Glo luminescence, 24 h; at 20 µM; hits give high values

| Compound | inhibition |
| --- | --- |
| O=C(COC(=O)c1ccc(O)cc1O)c1ccc2c(c1)OCCO2 | 21% (inactive) |
| C=C1CCC(N(O)c2cc(C)on2)C(=C)CCC2C1CC2(C)C (stereo not given) | 44.8% (active) |
| Oc1ccccc1-c1cc(-c2ccc(Cl)cc2)n[nH]1 | -21.6% (inactive) |
| COc1ccc(CS(=O)/C(Cl)=C(/Cl)C(=O)Nc2ccc(OC)nc2)cc1 (stereo not given) | -9.55% (inactive) |
| FC(F)(F)c1cccc(Nc2ncnc3ccccc23)c1 | 29% (inactive) |
| O=C(NC(=S)Nc1cccc2c(O)cccc12)c1cccc(Br)c1 | 23.2% (inactive) |
| CN(C(=O)CC(NC(=O)c1ccccc1)(c1ccccc1)c1ccccc1)c1ccccc1 | 44.1% (active) |
| O=C(Nc1ccccc1)c1ccc2c(c1)OCCCO2 | 31.9% (inactive) |
| Cc1onc(NC(=O)c2ccc([N+](=O)[O-])o2)c1Br | 50.6% (active) |
| COc1ccc(Oc2cn[nH]c2-c2ccc(OC)cc2O)cc1 | 59.6% (active) |
| Cc1ccc(Oc2cnn(-c3ccccc3)c(=O)c2Br)cc1 | 39.4% (active) |
| CCc1ccc2c(c1)C1(NN=C(c3ccccc3)S1)C(=O)N2 (stereo not given) | 53.2% (active) |
| CCC(=O)Nc1nc(C)c(C(=O)Nc2cccc(Cl)c2)s1 | 75.2% (active) |
| COc1cc(/C=C2/C(=O)ON=C2C)ccc1OCc1ccccc1F | 55.5% (active) |
| COc1ccc(C(=O)Nc2ccccc2C(=O)N/N=C/c2ccccc2OC)cc1 | 72% (active) |
| Cc1ccoc1C(=O)Nc1cccc(Oc2ccccc2)c1 | 75.2% (active) |
| COc1cc(/C=C2/C(=O)ON=C2C)ccc1OCc1cccc(F)c1 | 53.9% (active) |
| Cc1[nH]n(C(N)=S)c(=O)c1N=Nc1ccc(Cl)cc1Cl | 70% (active) |
| CC(=O)Oc1ccc2c(c1)C(=O)c1ccccc1C2=O | 68.2% (active) |
| O=c1ccc2c(-c3ccccc3S(=O)(=O)O)c3ccc(O)c(O)c3oc-2c1O | 43.4% (active) |
| O=[N+]([O-])c1ccc(C=Nc2ccc(Cl)cc2Cl)s1 | 77.5% (active) |
| Cc1cccc(Oc2c([N+](=O)[O-])c(=O)n(C)c3ccccc23)c1 | 59.6% (active) |

| Compound | inhibition |
| --- | --- |
| Cc1cc(Nc2ccc(Br)cc2)nc2ccccc12 | 68.2% (active) |
| Cc1ccccc1OCC(=O)Nc1ccc(N2CCN(C(=O)C(C)C)CC2)c(Cl)c1 | 76.3% (active) |
| Cc1nn(CC(=O)Nc2nc3ccccc3s2)c(C)c1[N+](=O)[O-] | 54% (active) |
| CCCc1nc2c(c(=O)c3ccccc3n2C)c(=O)n1C1CCCCCC1 | 58.9% (active) |
| CCC(C)c1ccc(NC(=O)COC(=O)C2CCCC2)cc1 (stereo not given) | 49.4% (active) |
| O=C(NC(Nc1nc2ccc([N+](=O)[O-])cc2s1)(C(F)(F)F)C(F)(F)F)c1ccccc1 | 87.3% (active) |
| Cc1cccc(NC(=S)Nc2ccc(Cl)c(Cl)c2)c1 | 63.8% (active) |
| CCn1c2ccccc2c2cc(NC(=S)N3CCOCC3)ccc21 | 31.6% (inactive) |
| Cc1cccc(-c2nc(Nc3ccc(O)cc3)c3ccccc3n2)c1 | -19.6% (inactive) |
| O=C(Nc1cccc(F)c1)NC1CCCCCCC1 | 39.9% (active) |
| Cc1ccc(-c2ccc(/C=N/NC(=O)CN3CCOCC3)o2)cc1[N+](=O)[O-] | 76.8% (active) |
| CC(C)(C)c1ccc(Oc2ccc(N)cc2)cc1 | 51.7% (active) |
| Cc1ccc2cc3cc(C(=O)N4CCCCCC4)oc3nc2c1 | 56% (active) |
| COc1ccc(NC(=O)Nc2cccc3cccnc23)cc1 | 42.3% (active) |
| CCc1ccc2oc(-c3ccc(N)cc3)nc2c1 | 58.8% (active) |
| COc1ccc(/C=C2/C(=O)N(c3ccccc3)N=C2C)c(OC)c1 | 49.5% (active) |
| Cc1nn(Cc2ccc(Cl)c(Cl)c2)c(C)c1NC(=O)c1cc(C2CC2)on1 | 59.7% (active) |
| c1ccc(-c2nc(NCc3ccco3)c3ccccc3n2)cc1 | 64.7% (active) |
| Oc1ccc(Br)cc1/C=N/Nc1ccccn1 | 65.5% (active) |
| CCc1ccc(C(=O)NC(=S)Nc2ccccc2N2CCOCC2)cc1 | 49.2% (active) |
| CC(C)Cn1c(N)c(C(=O)NCc2cccs2)c2nc3ccccc3nc21 | 46.1% (active) |
| Oc1c(CN2CCN(c3ccc(F)cc3)CC2)cc(Cl)c2cccnc12 | 54.9% (active) |

| Compound | inhibition |
| --- | --- |
| Cc1cccc(Nc2nc(-c3ccccc3)cs2)n1 | 23.9% (inactive) |
| COc1ccc2nc(NC(=O)NC3CCCCC3)sc2c1 | 53.1% (active) |
| CCOc1ccc(C(c2c(C)[nH][nH]c2=O)c2c(C)[nH][nH]c2=O)cc1OCC | 41.6% (active) |
| O=C(CNC(=O)OCc1ccccc1)Oc1cc2oc(=O)cc(-c3ccccc3)c2cc1Cl | 31.1% (inactive) |
| Cc1ccc(Nc2nc(-c3ccc(O)cc3O)cs2)nc1 | 70.4% (active) |
| CCSC1=C(C#N)C(=O)n2c1cc1c2CCCC1 | 56.1% (active) |
| c1ccc2cc(CCCc3cc4ccccc4cn3)ncc2c1 | 40.3% (active) |
| COC(=O)c1c(NC(=O)COc2ccc(Cl)cc2Cl)sc2c1CC(C)(C)NC2(C)C | 63.6% (active) |
| O=[N+]([O-])c1ccc(N=Cc2c(O)ccc3ccccc23)cc1 | 61.4% (active) |
| CCCc1[nH]nc2c1C(c1ccc(Br)s1)C(C#N)=C(N)O2 (stereo not given) | 73.6% (active) |
| COc1ccc(C(C[N+](=O)[O-])n2nc(C)cc2C)cc1 (stereo not given) | 62% (active) |
| CC(C)c1ccc(NC(=S)NC2CC3C=CC2C3)cc1 (stereo not given) | 36.4% (inactive) |
| O=C1Nc2ccccc2/C1=C/c1ccnc2ccccc12 | 56.8% (active) |
| C/C(=N/NC(=O)c1cc(Cl)ccc1O)C12CC3CC(CC(C3)C1)C2 | 59.9% (active) |
| Fc1ccccc1-c1cc2cc3c(cc2cn1)OCO3 | 59% (active) |
| Cc1ccc(-c2nn(C(C)(C)C)c3ncnc(N)c23)cc1 | 65.7% (active) |
| O=C1CSC(=S)N1c1ccc(Cl)c(Cl)c1 | 76% (active) |
| COc1ccc(C(=O)NCC(=O)N/N=C/c2ccc([N+](=O)[O-])o2)cc1OC | 75.6% (active) |
| O=c1c2ccccc2[nH]c(=S)n1CCN1CCC(=C(c2ccc(F)cc2)c2ccc(F)cc2)CC1 | 41.8% (active) |
| Cc1cc(C)nc(S/C=C/C(=O)c2ccccc2)n1 | 87.6% (active) |
| CCOC(=O)C1=C(C)N=c2s/c(=C\C(=O)OC)c(=O)n2C1c1ccc(OC)cc1 (stereo not given) | 55.2% (active) |
